Measurements published in PubChem BioAssay (NCATS).
Records with an inconclusive call do not appear. Calls of active or inactive are those of the source. Unless noted, the call rests on the fitted dose curve; in most records, active means well fitted curve in the direction sought with a large enough effect; inconclusive means small, poorly fitted or top-dose-only effect, or another doubt; inactive means no such curve, though single readings can be large; an effect the other way counts as inactive or inconclusive.

How the values were obtained:
[1] = Quantitative High-Throughput drug screen in 47 multiple myeloma cell lines against the NCATS MIPE library collection: OCIMY7_PLB cell viability assay (AID 1918987); further: potency means the concentration at half of the fitted maximal effect; nearly all actives have a fitted effect of over 65% in size
Procedure, shortened: (§1)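 Readout: median RLU from CellTiter-Glo after 5 min at room temperature. Preceding step was 48 h drug treatment of 500 cells/well at 37 °C, 5% CO2, with DMSO-only and media-only control wells.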

[2] = Quantitative High-Throughput drug screen in 47 multiple myeloma cell lines against the NCATS MIPE library collection: OCIMY5_PLB cell viability assay (AID 1918988); further: potency means the concentration at half of the fitted maximal effect; nearly all actives have a fitted effect of over 65% in size
Procedure, shortened: as §1

[3] = Quantitative High-Throughput drug screen in 47 multiple myeloma cell lines against the NCATS MIPE library collection: OPM1_PLB cell viability assay (AID 1918989); further: nearly all actives have a fitted effect of over 40% in size; further: potency means the concentration at half of the fitted maximal effect
Procedure, shortened: as §1

[4] = Quantitative High-Throughput drug screen in 47 multiple myeloma cell lines against the NCATS MIPE library collection: SKMM1_PLB cell viability assay (AID 1919863); conditions: SKMM1 myeloma viability, CellTiter-Glo ATP, 48 h; viability: stronger effect = lower value; further: nearly all actives have a fitted effect of over 35% in size; further: potency means the concentration at half of the fitted maximal effect
Procedure, shortened: as §1

[5] = Quantitative High-Throughput drug screen in 47 multiple myeloma cell lines against the NCATS MIPE library collection: U266_ATCC cell viability assay (AID 1919864); further: potency means the concentration at half of the fitted maximal effect; nearly all actives have a fitted effect of over 35% in size
Procedure, shortened: as §1

[6] = Quantitative High-Throughput drug screen in 47 multiple myeloma cell lines against the NCATS MIPE library collection: XG6_PLB cell viability assay (AID 1919865); further: nearly all actives have a fitted effect of over 40% in size; further: potency means the concentration at half of the fitted maximal effect
Procedure, shortened: as §1

[7] = Quantitative High-Throughput drug screen in 47 multiple myeloma cell lines against the NCATS MIPE library collection: XG1_PLB cell viability assay (AID 1919866); further: nearly all actives have a fitted effect of over 35% in size; further: potency means the concentration at half of the fitted maximal effect
Procedure, shortened: as §1

[8] = Quantitative High-Throughput drug screen in 47 multiple myeloma cell lines against the NCATS MIPE library collection: VP6_DJ cell viability assay (AID 1919867); further: nearly all actives have a fitted effect of over 40% in size; further: potency means the concentration at half of the fitted maximal effect
Procedure, shortened: as §1

[9] = Quantitative High-Throughput drug screen in 47 multiple myeloma cell lines against the NCATS MIPE library collection: PE2_PLB cell viability assay (AID 1919869); further: nearly all actives have a fitted effect of over 35% in size; further: potency means the concentration at half of the fitted maximal effect
Procedure, shortened: as §1

[10] = Quantitative High-Throughput drug screen in 47 multiple myeloma cell lines against the NCATS MIPE library collection: PCM6_Riken cell viability assay (AID 1919870); further: nearly all actives have a fitted effect of over 30% in size; further: potency means the concentration at half of the fitted maximal effect
Procedure, shortened: as §1

[11] = Quantitative High-Throughput drug screen in 47 multiple myeloma cell lines against the NCATS MIPE library collection: RPMI8226_ATCC cell viability assay (AID 1919871); further: nearly all actives have a fitted effect of over 30% in size; further: potency means the concentration at half of the fitted maximal effect
Procedure, shortened: as §1

[12] = Quantitative High-Throughput drug screen in 47 multiple myeloma cell lines against the NCATS MIPE library collection: KMS11_JCRBsus cell viability assay (AID 1919873); further: nearly all actives have a fitted effect of over 50% in size; further: potency means the concentration at half of the fitted maximal effect
Procedure, shortened: as §1

[13] = Quantitative High-Throughput drug screen in 47 multiple myeloma cell lines against the NCATS MIPE library collection: KMS28BM_JCRB cell viability assay (AID 1919874); further: nearly all actives have a fitted effect of over 35% in size; further: potency means the concentration at half of the fitted maximal effect
Procedure, shortened: as §1

[14] = qHTS drug screen for cell cycle checkpoint inhibitors in PARPi-resistant BRCA-mutant ovarian cancer cell lines. (AID 1963452; calls by dose curve; further: potency means the concentration at half of the fitted maximal effect); conditions: PEO1/OlaR viability, CellTiter-Glo luminescence, 96 h; for Z-AUC: stronger effect = lower value
Procedure, shortened: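 PEO1, PEO4 and PEO1/OlaR ovarian cancer cells, 600 per well, exposed 96 h at 37C to a dilution series. Viability read by CellTiter-Glo luminescence, normalized to DMSO and empty wells; activity summarized as Z-AUC.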

[15] = qHTS profiling for inhibitors of Plasmodium falciparum proliferation (AID 504749);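 further: 0% = DMSO vehicle and full inhibition = artemisinin control; nearly all actives have a fitted effect of over 60% in size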; conditions: P. falciparum in erythrocytes, SYBR Green DNA, 72 h, parasite line A
Procedure, shortened: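 Fluorescence of SYBR Green-bound parasite DNA, read at 485/535 nm, served as the growth measure. Infected erythrocytes were cultured with compound 72 h; artemisinin (0.29 uM) and DMSO wells defined the normalization range.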

[16] = Quantitative High-Throughput drug screen in 47 multiple myeloma cell lines against the NCATS MIPE library collection: UTMC2_PLB cell viability assay (AID 1919868); conditions: CellTiter-Glo ATP luminescence, 48 h; viability (% of DMSO control): at 45.8 µM (top of the series) unless noted; further: nearly all actives have a fitted effect of over 55% in size; further: potency means the concentration at half of the fitted maximal effect;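 on viability (% of DMSO control): 100% = DMSO-only wells and 0% = media-only wells without cells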
Procedure, shortened: as §1

[17] = Quantitative High-Throughput drug screen in 47 multiple myeloma cell lines against the NCATS MIPE library collection: OPM2_DSMZ cell viability assay (AID 1919872); further: nearly all actives have a fitted effect of over 30% in size; further: potency means the concentration at half of the fitted maximal effect
Procedure, shortened: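 qHTS of the MIPE 4.0 collection: 500 myeloma cells/well, 48 h drug exposure at 37C in 5% CO2, then CellTiter-Glo for 5 min at room temperature before luminescence reading.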

[18] = qHTS for identification of novel therapeutic agents for treatment of microphthalmiaassociated transcription factor (MiT) renal cell carcinoma (RCC) (AID 1963991; calls by dose curve; further: potency means the concentration at half of the fitted maximal effect); conditions: CellTiter-Glo, 48 h; for z-score: stronger effect = lower value
Procedure, shortened: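 Viability of three TFE3-fusion renal carcinoma lines measured by CellTiter-Glo after 48 h treatment with each of 1912 compounds at 11 concentrations. Responses scaled between DMSO (100%) and empty wells (0%) before curve fitting.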

[19] = measured here: PEO1 parental Z-AUC
[20] = TFE3-RCC UOK109 viability, measured here: UOK109 Z-AUC
[21] = TFE3-RCC viability, measured here: UOK124 Z-AUC
[22] = TFE3-RCC viability, measured here: UOK145 Z-AUC

COc1cc(C(=O)NS(=O)(=O)c2ccccc2C)ccc1Cc1cn(C)c2ccc(NC(=O)OC3CCCC3)cc12
1.16: Z-AUC [14, 19]
active: Potency [1] 14.8 µM | Potency [2] 18.7 µM | Potency [3] 7.43 µM | Potency [4] 18.7 µM | Potency [5] 18.7 µM | Potency [6] 14.8 µM | Potency [7] 11.8 µM | Potency [8] 16.6 µM | Potency [9] 13.2 µM | Potency [10] 13.2 µM | Potency [11] 20.9 µM | Potency [12] 7.43 µM | Potency [13] 16.6 µM
inactive: Z-AUC [14] 1.83 | activity, negative = inhibition ([15]; at 28.7 µM (top of the series)) -4.29%
1.3: Z-AUC ([14]; measured here: PEO4 Z-AUC)

CN[C@H]1CCc2cc(OC)c(OC)c(OC)c2-c2ccc(OC)c(=O)cc21
active: Potency [1] 0.001 µM | Potency [2] 0.0013 µM | Potency [4] 0.0037 µM | Potency [5] 0.0066 µM | Potency [16] 0.0093 µM | Potency [11] 0.0083 µM | Potency [17] 0.0017 µM | Potency [12] 0.0013 µM | Potency [13] 0.0033 µM | Potency [14] 174 nM | Potency ([18]; TFE3-RCC UOK109 viability, active = Z-AUC below -0.8 in all three lines) 3.72 nM
inactive: Potency [7]
-2.9: z-score [18, 21]
-2.54: z-score [18, 20]
-1.41: Z-AUC [14, 19]
-1.47: Z-AUC ([14]; measured here: PEO4 Z-AUC)
-0.848: z-score [18, 22]

Cc1ccc2nc(NC(=O)CSc3nc4c(c(=O)n3-c3ccccc3)SCC4)sc2c1
1.46: Z-AUC [14, 19]
1.44: Z-AUC ([14]; measured here: PEO4 Z-AUC)
active: Potency [2] 7.43 µM | Potency [3] 16.6 µM | Potency [4] 11.8 µM | Potency [5] 20.9 µM | Potency [6] 14.8 µM | Potency [8] 9.35 µM | Potency [9] 9.35 µM | Potency [11] 16.6 µM | Potency [12] 8.33 µM | Potency [13] 9.35 µM
inactive: Potency [16] | Z-AUC [14] 1.55

COc1cc2ncn(-c3cc(OCc4ccccc4C(F)(F)F)c(C(N)=O)s3)c2cc1OC
-1.55: Z-AUC ([14]; measured here: PEO4 Z-AUC)
-0.678: Z-AUC [14, 19]
inactive: Z-AUC [14] -1.24
active: Potency [1] 0.332 µM | Potency [2] 1.32 µM | Potency [4] 0.166 µM | Potency [6] 1.66 µM | Potency [7] 0.209 µM | Potency [8] 18.7 µM | Potency [9] 18.7 µM | Potency [11] 5.26 µM | Potency [12] 0.296 µM | Potency [13] 0.526 µM

C[C@]1(CO)CN(c2cc(C(=O)Nc3ccc4c(c3)-c3c(c(C(N)=O)nn3-c3ccc(F)cc3)CC4)c(Cl)cn2)C[C@@]1(C)CO
active: Potency [1] 1.87 µM | Potency [2] 8.33 µM | Potency [3] 3.72 µM | Potency [5] 18.7 µM | Potency [6] 4.18 µM | Potency [7] 14.8 µM | Potency [8] 16.6 µM | Potency [16] 11.8 µM | Potency [9] 11.8 µM | Potency [11] 2.96 µM | Potency [12] 3.72 µM

COc1cc(Nc2ncc(F)c(Nc3ccc4c(n3)N(COP(=O)(O)O)C(=O)C(C)(C)O4)n2)cc(OC)c1OC
active: Potency [1] 1.87 µM | Potency [2] 26.4 µM | Potency [3] 1.87 µM | Potency [6] 1.48 µM | Potency [7] 0.662 µM | Potency [8] 1.48 µM | Potency [16] 5.26 µM | Potency [9] 1.18 µM | Potency [11] 20.9 µM | Potency [17] 18.7 µM | Potency [12] 2.96 µM

CC(C)(C)NC(=O)[C@H]1CN(Cc2cccnc2)CCN1C[C@@H](O)C[C@@H](Cc1ccccc1)C(=O)N[C@H]1c2ccccc2C[C@H]1O
active: Potency [1] 10.5 µM | Potency [2] 26.4 µM | Potency [3] 11.8 µM | Potency [4] 18.7 µM | Potency [6] 23.5 µM | Potency [7] 2.96 µM | Potency [8] 7.43 µM | Potency [10] 8.33 µM | Potency [12] 18.7 µM

COc1cccc(Nc2c(C(N)=O)cnc3c(C)cc(S(=O)(=O)c4cccc(C(=O)N(C)C)c4)cc23)c1
1.38: z-score [18, 20]
inactive: Potency [3] | viability [4] 113% | Potency [6] | Potency [7] | Potency [9] | Potency [10] | Potency [11] | Potency [17] | Potency [12] | Potency [13] | Z-AUC [14] -0.363
0.957: z-score [18, 22]
0.911: z-score [18, 21]
0.84: Z-AUC [14, 19] | Z-AUC ([14]; measured here: PEO4 Z-AUC)

Nc1ccc(S(=O)(=O)Nc2ncccn2)cc1
0.624: z-score [18, 21]
-0.287: z-score [18, 20]
inactive: Potency [3] | viability [4] 155% | Potency [6] | Potency [7] | Potency [8] | Potency [16] | Potency [9] | Potency [10] | Potency [17] | Potency [12] | Potency [13] | activity, negative = inhibition ([15]; at 12.8 µM (top of the series)) 8.9%
-0.336: z-score [18, 22]
